High-throughput results: PubChem BioAssay, National Center for Advancing Translational Sciences (NCATS)
An excerpt weighted towards active compounds, which were near 10% of everything screened.
GPT2 inhibitor – GPT2 alanine aminotransferase inhibition | Potency, µM (highest dose often 57.7 µM), without a hit: at the top dose activity change, negative = inhibition, actives largely listed as inhibitors | AID 1671188 | Recombinant GPT2, coupled pyruvate oxidase/HRP Amplex Red fluorescence | hit rate 0.25% among 100,000 | Q8TD30; also: nearly all actives have a fitted effect of over 60% in size
Target sequence (Q8TD30 whole entry, looked up): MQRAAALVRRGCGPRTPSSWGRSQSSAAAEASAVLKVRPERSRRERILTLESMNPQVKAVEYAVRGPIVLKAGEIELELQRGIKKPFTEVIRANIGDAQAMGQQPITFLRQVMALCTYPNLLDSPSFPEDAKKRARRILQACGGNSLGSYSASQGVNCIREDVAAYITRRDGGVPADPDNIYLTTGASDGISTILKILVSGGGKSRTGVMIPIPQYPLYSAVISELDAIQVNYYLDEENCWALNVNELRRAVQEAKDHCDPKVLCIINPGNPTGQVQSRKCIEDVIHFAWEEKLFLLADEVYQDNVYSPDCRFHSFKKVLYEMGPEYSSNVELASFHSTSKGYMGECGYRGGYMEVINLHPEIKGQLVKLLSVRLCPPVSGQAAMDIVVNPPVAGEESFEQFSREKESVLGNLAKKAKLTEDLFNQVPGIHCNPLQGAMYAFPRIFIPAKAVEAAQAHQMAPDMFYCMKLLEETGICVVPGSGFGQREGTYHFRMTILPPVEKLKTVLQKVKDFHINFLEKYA
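Recombinant GPT2 (10ng/uL) with 250uM a-KG and 2mM L-alanine, 30 min at room temperature, in HEPES pH 7.5 buffer. Pyruvate detected by pyruvate oxidase/HRP/Amplex Red fluorescence after 30 min in the dark; AOA (50uM) as positive control.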
HEK293 tox – kills HEK 293 cells | HEK 293 viability, ATP luminescence (CellTiter-Glo), 48-72 h | Potency, µM (highest dose often 115 µM), without a hit: at the highest dose activity change, negative = cytotoxicity, usual class: inhibitors | hit rate 6.6% among 94,000 | AID 1345083; also: nearly all actives have a fitted effect of over 60% in size
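Cells seeded first (HEK 293, 250 cells/well), then compound added by pintool. Incubation ran 48 or 72 hr at 37 degree Celsius. CellTiter-Glo was added and luminescence imaged after 10 min at room temperature.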
FLuc inh – blocks purified firefly luciferase enzyme activity. purified P. pyralis luciferase, luminescence, biochemical. hit rate 2.5% among 76,000. P08659. Potency, µM (top dose mostly 115 µM), usual class: inhibitors; also: nearly all actives have a fitted effect of over 65% in size
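Purified 10nM P. pyralis luciferase with 10uM D-luciferin and 10uM ATP in 50mM Tris acetate pH 7.5, 10mM Mg acetate, 0.01% Tween-20, 0.05% BSA. qHTS titration; luminescence read by CCD imager.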
NIH3T3 tox – NIH 3T3 cell cytotoxicity | NIH 3T3 viability, CellTiter-Glo ATP luminescence, 48-72 h | Potency, µM (top dose mostly 96.7 µM), without a hit: top-dose activity change, negative = cytotoxicity, hits mostly inhibitors | hit rate 4.3% among 94,000; also: nearly all actives have a fitted effect of over 55% in size
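First NIH 3T3 cells are plated at 400 cells/well; next compound is pinned in; then plates incubate 48 or 72 hr at 37 °C; finally CellTiter-Glo is added and luminescence read after 10 min.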
hNpr1 antagonist – blocks ANP-stimulated signaling of human Npr1 receptor; P16066; HEK293 hNpr1 GloSensor cGMP, ANP-stimulated luminescence; Potency, µM (doses to about 46.3 µM), for the others: at the highest dose activity change, negative = inhibition, hits mostly inhibitors; hit rate 1.6% among 76,000; AID 1347048; calls by dose curve; also: nearly all actives have a fitted effect of over 60% in size
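HEK293 cells stably expressing human Npr1 and cGMP GloSensor pGS-40F, loaded 2 h with 2% GloSensor reagent, given compound 30 min at room temperature. Luminescence read before and 20 min after 0.1 nM hNppA.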
Numbers without * were called inactive; i = inactive; u = inconclusive; x = no result shown; ! = repeats disagree; [ ] = dose if it differs, or a comment. Unless noted, calls follow the shape of the dose curve; as a rule, active = well fitted curve in the direction sought with a large enough effect; inconclusive = small, poorly fitted or top-dose-only effect, or another doubt; inactive = no such curve, though single readings can be large; an effect the other way counts as inactive or inconclusive. % is scaled to controls: 0 for no effect and ±100 for the full control effect; potency is read from the fitted curve at half-maximal effect.

SMILES | GPT2 inhibitor | HEK293 tox | FLuc inh | NIH3T3 tox | hNpr1 antagonist
COc1ccc(C(=O)N2CCC3(CC2)N=C(c2ccccc2)NO3)cc1F | i | -6.7% | i | -13.5% | -7.7%
O=c1ncn(CC2CC2)c2ccc(-c3ccc(Cl)cc3)nc12 | -28.3%[88.5 µM] | -19.5%[172 µM] | i | u | -13.2%[70.6 µM]
C[C@H]1[C@H](C)CC[C@]2(C(=O)O)CC[C@]3(C)C(=CCC4[C@@]5(C)C[C@@H](O)[C@H](O)C(C)(C)C5CC[C@]43C)[C@H]12 (some centres not stated) | -2.8%[27.3 µM] | x | x | x | x
O=C(NCCCc1ccccc1)c1n[nH]c2c1CN(C(=O)c1ccccc1F)CC2 | i | u | i | 35.5µM* | -16.9%
CNC(=O)c1cc(C)nc2onc(C3CCCN3[S+](=O)([O-])c3ccc(C)cc3)c12 (configuration not stated) | x | -1.6% | x | -25.4% | x
COc1ccc(-c2cc(N3CCCC(NC(=O)c4ccc(C)c(F)c4)C3)n[nH]2)cc1 (configuration not stated) | i | u | i | u | -17.6%
COc1ccccc1-n1c(=O)c(C(=O)NCc2cccc(F)c2)nc2cccnc21 | i | i | x | -0.7% | x
CC(C)CCN1CCc2c(n(CCOc3ccccc3)n(-c3ccccc3)c2=O)C1 | i | u | i | 100µM* | -28.8%[70.6 µM]
COCCOc1ncccc1-c1noc([C@@H]2CCCN2Cc2ccc(OC)cc2)n1 | 0.8%[88.5 µM] | 100µM* | i | -14.6%[174 µM] | 3.2%[70.6 µM]
Cc1ccc(Nc2ccnc(N3CCCN(C(=O)C4CCCC4)C3)n2)cc1 | -12.3% | 12.6µM* | x | u | x
CC(=O)N1CCCN(C(=O)c2cc(-c3cc(Cl)cc(Cl)c3)nc3c2cnn3C)CC1 | x | 79.4µM* | x | u | x
COc1ccc(CN2C[C@H]3CN(Cc4ccc(S(C)(=O)=O)cc4)CCN3C2=O)cc1 | -1.2%[88.5 µM] | u | i | -23.3%[138 µM] | u
Cc1cnc(CCNC(=O)c2cccs2)n1C1CCC1 | -6.5% | -17.2% | x | -22.2% | x
COC(=O)c1cccc(NC(=S)N[C@@H]2C=C[C@@H](c3c(C)nn(-c4ccc(C(C)C)cc4)c3C)C2)c1 | -15.6% | u | 12.6µM* | u | u
O=C(Nc1cccc2ccccc12)O[C@@H]1CO[C@H]2[C@@H]1OC[C@@H]2NCC1CCCCC1 | -0.1%[88.5 µM] | 44.7µM* | i | u | -22.0%[70.6 µM]
COCC(=O)NC[C@@H]1C=C(C)[C@H](CC(=O)N2CCN(c3ccccn3)CC2)C[C@H]1C(C)C | 5.0% | u | i | -2.1% | 3.6%
O=C(NC1CC1)c1ccccc1OC1CN(C2CCC2)C1 | -25.5% | -22.3% | i | -7.4% | -9.1%
COc1ccc(-c2ccc(C(=O)N3CCC(NC(=O)Nc4ccc(C)c(F)c4)CC3)cc2)nn1 | x | -29.2% | x | -23.7% | x
Cc1nn(-c2ccccc2)c2c1C(C(C)C)N(C1CCN(C(=O)c3ccccc3F)CC1)C2=O (configuration not stated) | x | 44.7µM* | x | u | x
C=C(C)CN(C)C(=O)c1cc(CN2CCC(Cc3ccccc3)CC2)on1 | -12.3% | 89.1µM* | i | -28.5% | -3.8%
O=C(c1ccncc1)N1CCCC(n2cc(-c3nc(-c4ccccc4)no3)nn2)C1 (configuration not stated) | i | -29.7% | u | u | -29.3%
COc1ccc(CCC(=O)N2CCC(Cc3nc(C4CCOCC4)no3)CC2)cc1 | i | u | i | -24.9% | 5.9%
Cc1cc(F)ccc1OC1CN(C(=O)c2ccccn2)C1 | u | u | 50.1µM* | u | -1.8%[70.6 µM]
Cc1ccccc1NC(=O)Cn1c(C)cc2nc3n(c(=O)c21)CCCCC3 | 2.5% | -9.6% | i | -8.6% | 0.2%
CC(C)(C)c1ccc(-c2cc(C[C@H]3CNCC[C@H]3CC(=O)NCc3cccs3)no2)cc1 | u | 17.8µM* | i | u | -8.4%
SMILES | GPT2 inhibitor | HEK293 tox | FLuc inh | NIH3T3 tox | hNpr1 antagonist
CN(Cc1ccccc1C(F)(F)F)C(=O)Cc1cccc(Cl)c1 | i | 79.4µM* | i | u | 0.0%[70.6 µM]
COCCNC(=O)c1cc(-c2cccc(C(F)(F)F)c2)c2nncn2n1 | 3.9% | 3.2% | x | -12.3% | x
Cc1ccccc1CNC(=O)C1CCN(C(=O)c2ncn3c2COC(c2ccccc2)C3)CC1 (configuration not stated) | i | -4.1% | 15.8µM* | -7.3% | -11.4%
COc1cccc(Cl)c1-c1nccc2c(=O)cc(N(C)C)oc12 | i | u | i | 50.1µM* | -3.2%[70.6 µM]
CC(C)C(=O)N1CCc2[nH]nc(C(=O)NCCCc3ccccc3)c2C1 | -2.3% | u | i | u | 0.0%
COc1ccc(CN2CCCC3(C2)C(=NC2CCCCC2)NC(=O)N3c2cc(F)cc(F)c2)cc1 (configuration not stated) | i | 44.7µM* | x | u | x
CNC(=O)N1CCC(C2CCN(C(=O)CCCC(=O)O)C2)CC1 (configuration not stated) | 3.4% | 1.0% | i | -3.4% | 5.5%
CN1CCN(c2cc(=O)c3ccnc(-c4ccc(Cl)cc4)c3o2)CC1 | -13.0%[88.5 µM] | -6.4%[172 µM] | i | u | -12.8%[70.6 µM]
COc1cccc(C(=O)N2CCC(N3C[C@H](O)C[C@H]3C(=O)NCc3cccc(C)c3)CC2)c1 | 0.4% | -10.3% | i | -23.6% | -1.4%
Cc1nn(C)cc1CN1C[C@@H](COCC2CC2)[C@H](c2ccccn2)C1 | -4.6% | -21.6% | i | -19.1% | -17.0%
COc1ccc(-c2nc(CN3CCC(F)(F)CC3)c(C)o2)c(OC)c1C | 2.4% | u | i | u | 2.0%
Cc1cc2cc(-c3c(C)noc3C)nc(Nc3ccccc3)c2o1 | -7.6%[88.5 µM] | u | i | 31.6µM* | -7.8%[70.6 µM]
COc1ccccc1NC(=O)Nc1cccc(-c2ccc(N3CCCCC3)nn2)c1 | -5.8% | u | 0.708µM* | u | u
Cc1ccc(C(=O)N2CCc3[nH]nc(C(=O)NCCCc4ccccc4)c3C2)cc1F | -2.8% | u | x | u | x
COCCN1CCNc2cc(-c3ccc(Oc4ccccc4)cc3)ncc2C1 | -15.0%[88.5 µM] | 50.1µM* | 28.2µM* | 44.7µM* | u
COc1ccc(S(=O)(=O)N2CC[C@H](NC(=O)Cc3cccs3)C[C@H]2C(=O)N[C@@H](CC2CCCCC2)C(N)=O)cc1 | i | u | i | u | -0.6%
c1ccc(-c2noc(-c3cncnc3N3CCN(C4CCCCC4)CC3)n2)cc1 | -10.0% | u | i | -24.6% | -2.4%
O=C(NCCc1ccccc1)C1CCCN(Cc2cccc(-c3ccsc3)c2)C1 (configuration not stated) | x | u | x | 39.8µM* | x
Cc1ccccc1N(C)C1CN([S+](=O)([O-])c2cccs2)C1 | 2.6%[88.5 µM] | 79.4µM* | i | u | -7.0%[70.6 µM]
Cc1ccc(C(=O)NC2CCN(c3cc(-c4ccccc4)[nH]n3)CC2)cc1F | -0.6% | u | i | 35.5µM* | -14.4%
O=C(c1cc(F)ccc1F)N1CC(Oc2ccc(-c3nc(-c4ccccc4)no3)cc2)C1 | i | u | u | -10.6% | u
COc1ccc(C(=O)N2CCN3C(=O)c4cc(-c5ccc(Cl)cc5)ccc4NC(=O)[C@@H]3C2)cc1 | 0.3% | 31.6µM* | i | 28.2µM* | -23.9%
CC(C)(C)CN1CCOC[C@H]1c1ncc(-c2ccc(Cl)s2)[nH]1 | -27.6%[88.5 µM] | 79.4µM* | i | u | -15.2%[70.6 µM]
CN(C)CC1(O)CCCN(Cc2ccc(Oc3ccc(Cl)cc3)cc2)C1 (configuration not stated) | 0.0% | u | i | 22.4µM* | -5.5%
